This is an account of results in the supplement of paper PMC6658780.

Molecules are shown by their SMILES. Counter-ions that a name gives are not always drawn. ± gives the standard deviation of the averaged measurements.

One assay relates to Escherichia coli ATCC BAA-2469. Kind of assay: percent growth inhibition of drug + antibiotic vs DMSO control; higher = more growth inhibition. The conditions noted are these: antibiotic (0.125x MIC): ciprofloxacin; 7 µM. As for the experimental part:
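Prestwick drugs tested at 20 uM and 7 uM with an antibiotic at 0.125x MIC (16 mg/L when MIC >128 mg/L) against E. coli ATCC BAA-2469 (NDM-1) in CAMHB, 384-well plates, duplicate runs. Percent growth inhibition was computed from OD600 (24 h minus 0 h) relative to DMSO wells. Drug + DMSO-only wells are also given. […]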
As to `O=C([O-])c1ccccc1-c1c2cc(Br)c(=O)cc-2oc2[c]([Hg+])c([O-])c(Br)cc12.[Na+].[Na+].[OH-]` [Merbromin], the percent growth inhibition stood at 0.00817 ± 2.1%.
As for `NCC1(CC(=O)O)CCCCC1` [Gabapentin], the percent growth inhibition was found to be 4.43 ± 4.2%.

Staying with this assay, now noted: antibiotic (0.125x MIC): ciprofloxacin; 20 µM.
Regarding `NCC1(CC(=O)O)CCCCC1` [Gabapentin], the percent growth inhibition came out at 9.67 ± 14%.

The same assay, now with this note: antibiotic (0.125x MIC): gentamicin; 7 µM.
Take `O=C(CCCN1CCC2(CC1)C(=O)NCN2c1ccccc1)c1ccc(F)cc1` [Spiperone]: the percent growth inhibition stood at 7.21 ± 1%.
As for `C[C@]12CC[C@H](O)C[C@@H]1CC[C@@H]1[C@@H]2CC[C@]2(C)C(=O)CC[C@@H]12` [Epiandrosterone], the percent growth inhibition was 0.433 ± 1.2%.

The assay is the same for the next values; noted with them: antibiotic (0.125x MIC): meropenem; 7 µM.
In the case of `O=C([O-])c1ccccc1-c1c2cc(Br)c(=O)cc-2oc2[c]([Hg+])c([O-])c(Br)cc12.[Na+].[Na+].[OH-]` [Merbromin], the percent growth inhibition stood at 0.439 ± 4%.
With `NCC1(CC(=O)O)CCCCC1` [Gabapentin], the percent growth inhibition was -2.95 ± 1.7%.

Still in this assay, the particulars now being: antibiotic (0.125x MIC): meropenem; 20 µM.
Turning to `CN1[C@@H]2CC[C@H]1C[C@@H](OC(=O)C(CO)c1ccccc1)C2` (some centres undefined) [Atropine sulfate monohydrate], the percent growth inhibition amounted to 0.268 ± 1.2%.
As for `Oc1cc(Cl)ccc1Oc1ccc(Cl)cc1Cl` [Triclosan], the percent growth inhibition was 97 ± 4.5%.
